Assay results: PMC7862700, “An all-to-all approach to the identification of sequence-specific readers for epigenetic DNA modifications on cytosine”

How the values were obtained:
Assay in all cases: DAPPL (digital affinity profiling via proximity ligation, sequencing); 10 mM Tris-HCl pH 7.5, 50 mM NaCl, 1 mM DTT, 4% glycerol, room temperature, 30 min; GST-TFs on glutathione beads, 16-mer random dsDNA library, 0.1% formaldehyde crosslink after washing; high values mean tight binding
FEV = biological target: T1, FEV (Homo sapiens, UniProt Q99581 1-238); conditions: protein: recombinant; tags: N-terminal GST; dsDNA, one strand shown
T1 sequence: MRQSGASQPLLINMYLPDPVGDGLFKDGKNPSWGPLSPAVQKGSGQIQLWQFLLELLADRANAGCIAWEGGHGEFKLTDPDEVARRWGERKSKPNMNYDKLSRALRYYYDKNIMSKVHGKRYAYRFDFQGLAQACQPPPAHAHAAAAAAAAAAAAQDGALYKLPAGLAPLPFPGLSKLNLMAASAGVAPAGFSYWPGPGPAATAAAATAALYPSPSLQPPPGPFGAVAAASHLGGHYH
Method in brief: (§1)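 Human transcription factors were made in yeast as GST fusions, captured on glutathione beads and barcoded with DNA. With a tag-only sample included, the pool was incubated with 200 nmole of a random double-stranded 16-mer DNA library in Tris/NaCl/DTT/glycerol buffer at room temperature for 30 min, then crosslinked with 0.1% formaldehyde after washing, ligated by proximity, amplified and sequenced. For binding signal, each hexamer's read frequency for a factor is divided by its frequency for the tag-only sample.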

ETV5 = ETV5 (Homo sapiens, UniProt P41161 1-510); conditions: protein: recombinant; tags: N-terminal GST; dsDNA, one strand shown
Method in brief: as §1

HSF1 = HSF1 (Homo sapiens, UniProt Q00613 1-529); conditions: protein: recombinant; tags: N-terminal GST; chain copies: 3; dsDNA, one strand shown
Method in brief: as §1

SPIC = biological target: T2, SPIC (Homo sapiens, UniProt Q8N5J4 1-248); conditions: protein: recombinant; tags: N-terminal GST; dsDNA, one strand shown
T2 sequence: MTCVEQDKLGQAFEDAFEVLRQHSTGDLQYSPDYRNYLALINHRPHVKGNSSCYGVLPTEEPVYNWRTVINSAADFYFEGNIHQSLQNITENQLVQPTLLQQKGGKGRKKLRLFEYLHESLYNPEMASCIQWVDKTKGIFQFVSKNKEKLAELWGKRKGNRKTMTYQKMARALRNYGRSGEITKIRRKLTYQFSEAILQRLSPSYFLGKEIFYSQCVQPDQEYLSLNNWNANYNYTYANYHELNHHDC
Method in brief: as §1

ELF4 = ELF4 (Homo sapiens, UniProt Q99607 1-663); conditions: protein: recombinant; tags: N-terminal GST; dsDNA, one strand shown
Method in brief: as §1

ELK4 = biological target: T3, ELK4 (Homo sapiens, UniProt P28324-2 1-405); conditions: protein: recombinant; tags: N-terminal GST; dsDNA, one strand shown
T3 sequence: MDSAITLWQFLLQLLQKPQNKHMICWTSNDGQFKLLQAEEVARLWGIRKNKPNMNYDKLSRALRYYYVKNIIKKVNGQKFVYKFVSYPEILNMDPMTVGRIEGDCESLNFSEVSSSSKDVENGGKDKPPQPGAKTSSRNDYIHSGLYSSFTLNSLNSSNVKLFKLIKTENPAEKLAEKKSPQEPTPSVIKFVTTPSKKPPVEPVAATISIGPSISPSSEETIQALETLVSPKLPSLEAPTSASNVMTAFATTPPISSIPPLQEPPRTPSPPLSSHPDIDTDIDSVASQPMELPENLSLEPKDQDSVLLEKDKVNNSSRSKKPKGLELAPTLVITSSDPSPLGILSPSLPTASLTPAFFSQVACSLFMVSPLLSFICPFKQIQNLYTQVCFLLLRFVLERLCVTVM
Method in brief: as §1

ETV2 = biological target: T4, ETV2 (Homo sapiens, UniProt O00321 1-342); conditions: protein: recombinant; tags: N-terminal GST; dsDNA, one strand shown
T4 sequence: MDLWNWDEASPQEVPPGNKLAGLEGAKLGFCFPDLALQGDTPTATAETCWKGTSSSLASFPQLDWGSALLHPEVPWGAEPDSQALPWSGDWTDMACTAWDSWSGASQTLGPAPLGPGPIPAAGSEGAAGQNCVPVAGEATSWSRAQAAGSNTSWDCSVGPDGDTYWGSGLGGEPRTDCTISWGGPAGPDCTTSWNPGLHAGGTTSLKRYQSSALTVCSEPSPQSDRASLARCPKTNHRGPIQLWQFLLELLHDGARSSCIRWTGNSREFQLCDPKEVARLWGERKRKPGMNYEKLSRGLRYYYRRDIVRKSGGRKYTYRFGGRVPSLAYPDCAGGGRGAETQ
Method in brief: as §1

ELF3 = biological target: T5, ELF3 (Homo sapiens, UniProt P78545 1-371); conditions: protein: recombinant; tags: N-terminal GST; dsDNA, one strand shown
T5 sequence: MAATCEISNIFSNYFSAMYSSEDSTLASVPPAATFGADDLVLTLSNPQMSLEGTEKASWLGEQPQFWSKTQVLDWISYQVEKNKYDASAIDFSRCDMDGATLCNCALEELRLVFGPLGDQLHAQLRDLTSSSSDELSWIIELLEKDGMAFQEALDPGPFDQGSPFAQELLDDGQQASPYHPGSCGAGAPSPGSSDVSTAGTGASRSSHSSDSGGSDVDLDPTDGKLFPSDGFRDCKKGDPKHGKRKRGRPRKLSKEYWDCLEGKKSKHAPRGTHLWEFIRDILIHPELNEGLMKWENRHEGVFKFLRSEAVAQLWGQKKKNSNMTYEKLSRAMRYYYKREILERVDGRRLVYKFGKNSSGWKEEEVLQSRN
Method in brief: as §1

CRX = CRX (Homo sapiens, UniProt O43186 1-299); conditions: protein: recombinant; tags: N-terminal GST; dsDNA, one strand shown
Method in brief: as §1

ETV1 = ETV1 (Homo sapiens, UniProt P50549 1-477); conditions: protein: recombinant; tags: N-terminal GST; dsDNA, one strand shown
Method in brief: as §1

HSF1, sequence (Q00613 whole entry): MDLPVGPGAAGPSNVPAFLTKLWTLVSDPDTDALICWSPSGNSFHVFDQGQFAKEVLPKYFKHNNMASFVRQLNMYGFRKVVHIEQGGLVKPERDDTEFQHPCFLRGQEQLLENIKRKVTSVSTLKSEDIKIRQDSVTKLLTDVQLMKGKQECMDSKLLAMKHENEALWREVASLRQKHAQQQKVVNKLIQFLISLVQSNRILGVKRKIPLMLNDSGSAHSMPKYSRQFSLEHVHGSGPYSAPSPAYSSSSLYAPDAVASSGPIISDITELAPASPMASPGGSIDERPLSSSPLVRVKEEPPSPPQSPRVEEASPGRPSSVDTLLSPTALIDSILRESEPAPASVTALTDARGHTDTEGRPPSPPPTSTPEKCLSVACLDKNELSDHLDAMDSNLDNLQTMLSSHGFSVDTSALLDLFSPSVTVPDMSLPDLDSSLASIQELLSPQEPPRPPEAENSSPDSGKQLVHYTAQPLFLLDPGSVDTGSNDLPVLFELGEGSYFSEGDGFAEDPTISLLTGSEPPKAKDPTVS
ETV5, sequence (P41161 whole entry): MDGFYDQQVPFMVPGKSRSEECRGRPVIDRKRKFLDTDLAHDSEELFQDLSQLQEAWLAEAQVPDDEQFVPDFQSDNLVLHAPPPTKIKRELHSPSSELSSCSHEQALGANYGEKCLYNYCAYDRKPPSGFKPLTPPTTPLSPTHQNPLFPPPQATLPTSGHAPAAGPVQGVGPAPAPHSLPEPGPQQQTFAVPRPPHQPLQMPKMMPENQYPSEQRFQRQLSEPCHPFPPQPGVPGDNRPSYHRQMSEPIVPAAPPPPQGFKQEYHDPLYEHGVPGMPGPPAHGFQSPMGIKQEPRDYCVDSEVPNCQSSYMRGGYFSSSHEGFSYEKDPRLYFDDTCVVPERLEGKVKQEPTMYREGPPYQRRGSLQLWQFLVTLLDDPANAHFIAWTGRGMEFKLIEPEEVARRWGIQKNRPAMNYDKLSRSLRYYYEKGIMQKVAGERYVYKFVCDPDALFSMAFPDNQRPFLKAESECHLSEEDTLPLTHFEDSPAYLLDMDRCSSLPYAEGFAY
ELF4, sequence (Q99607 whole entry): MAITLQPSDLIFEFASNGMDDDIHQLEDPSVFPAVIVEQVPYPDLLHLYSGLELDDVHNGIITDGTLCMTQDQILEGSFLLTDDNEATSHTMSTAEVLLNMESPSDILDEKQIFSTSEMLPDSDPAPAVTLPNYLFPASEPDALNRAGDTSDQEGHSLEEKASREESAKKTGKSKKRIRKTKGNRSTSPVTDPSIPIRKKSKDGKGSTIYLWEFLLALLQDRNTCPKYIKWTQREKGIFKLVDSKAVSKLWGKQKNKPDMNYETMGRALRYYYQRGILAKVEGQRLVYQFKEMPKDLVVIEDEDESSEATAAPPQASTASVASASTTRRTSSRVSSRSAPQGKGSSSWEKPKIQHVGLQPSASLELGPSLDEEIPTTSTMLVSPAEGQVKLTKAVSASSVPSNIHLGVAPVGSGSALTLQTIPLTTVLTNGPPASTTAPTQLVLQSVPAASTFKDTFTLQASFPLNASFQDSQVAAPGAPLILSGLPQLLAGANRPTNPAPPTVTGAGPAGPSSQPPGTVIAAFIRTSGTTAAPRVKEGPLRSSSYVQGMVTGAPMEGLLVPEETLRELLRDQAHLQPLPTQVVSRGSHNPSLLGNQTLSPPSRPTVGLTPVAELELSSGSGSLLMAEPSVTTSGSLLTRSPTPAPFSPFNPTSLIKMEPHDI
CRX, sequence (O43186 whole entry): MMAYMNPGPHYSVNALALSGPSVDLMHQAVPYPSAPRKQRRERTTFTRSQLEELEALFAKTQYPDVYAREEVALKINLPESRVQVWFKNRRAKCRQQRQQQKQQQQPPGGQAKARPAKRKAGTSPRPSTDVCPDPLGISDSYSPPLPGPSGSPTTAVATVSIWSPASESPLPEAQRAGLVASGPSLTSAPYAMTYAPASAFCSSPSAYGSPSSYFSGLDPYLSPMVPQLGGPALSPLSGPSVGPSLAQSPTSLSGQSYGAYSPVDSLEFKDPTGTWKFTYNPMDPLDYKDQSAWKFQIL
ETV1, sequence (P50549 whole entry): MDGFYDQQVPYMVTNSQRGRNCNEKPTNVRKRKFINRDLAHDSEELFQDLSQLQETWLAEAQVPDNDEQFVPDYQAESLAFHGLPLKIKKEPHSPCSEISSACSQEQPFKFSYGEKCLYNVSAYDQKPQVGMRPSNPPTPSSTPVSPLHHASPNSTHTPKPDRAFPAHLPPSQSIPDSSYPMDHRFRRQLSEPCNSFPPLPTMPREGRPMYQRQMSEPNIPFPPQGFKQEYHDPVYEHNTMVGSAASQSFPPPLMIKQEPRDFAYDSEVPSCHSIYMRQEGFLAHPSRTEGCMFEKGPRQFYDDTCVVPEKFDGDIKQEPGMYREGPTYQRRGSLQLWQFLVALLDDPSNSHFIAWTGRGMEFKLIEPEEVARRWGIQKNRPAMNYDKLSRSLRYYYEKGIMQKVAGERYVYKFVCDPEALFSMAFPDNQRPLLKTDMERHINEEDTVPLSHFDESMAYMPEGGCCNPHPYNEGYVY

TTGCAC
binding signal (FEV): 1.24 fold enrichment (6-mer frequency, TF over GST control)
binding signal (ETV5): 1.24 fold enrichment (6-mer frequency, TF over GST control)
binding signal (HSF1): 1.1 fold enrichment (6-mer frequency, TF over GST control)
binding signal (SPIC): 1.07 fold enrichment (6-mer frequency, TF over GST control)
binding signal (ELF4): 1.31 fold enrichment (6-mer frequency, TF over GST control)
binding signal (ELK4): 1.31 fold enrichment (6-mer frequency, TF over GST control)
binding signal (ETV2): 1.22 fold enrichment (6-mer frequency, TF over GST control)
binding signal (ELF3): 1.23 fold enrichment (6-mer frequency, TF over GST control)
binding signal (CRX): 1.11 fold enrichment (6-mer frequency, TF over GST control)
binding signal (ETV1): 1.22 fold enrichment (6-mer frequency, TF over GST control)
